Measured values taken from PubChem BioAssay.

Assay: HepG2 cell viability effects, profiling panel, calcein-AM fluorescence, 48 h, basal (AID 1164)
Details: higher = more signal
Note: test concentration not given here.

SMILES	z-score
CCCC=C(CCC)[C@@H](NC(=O)c1ccc(C(=O)OC)cc1)c1ccc(C(=O)OC)cc1	-1.54
COc1ccc(C#Cc2ccc3c(c2)[C@]2(C(=O)N3)[C@H](c3ccccc3OCCO)N3[C@H](c4ccccc4)[C@H](c4ccccc4)OC(=O)[C@H]3[C@@H]2C(=O)NC[C@H](O)c2ccccc2)cc1	-1.88
C=C(C(=O)CC[C@@H](OC(=O)c1ccccc1-c1ccccc1C(=O)O)c1cccc(OCCO)c1)C(C)C	-0.474
C[C@]1(C(=O)NC2CC2)c2ccccc2C(=O)N(Cc2cc(F)cc(C(F)(F)F)c2)[C@H]1c1ccc(CO)cc1	0.0046
C=C(COC)C(=O)CC[C@H](OC(C)=O)c1ccccc1OCCO	-0.699
CCOC(=O)C[C@H]1[C@H](OC(=O)Cc2ccc3c(c2)OCO3)[C@@H](NC(=O)CC(C)C)c2cc(OCCCO)ccc2N1C(=O)c1ccc2ccccc2n1	-0.236
O=C1C[C@@](C(=O)NCC(F)(F)F)(c2ccc([N+](=O)[O-])cc2)[C@@H](c2ccc(CO)cc2I)N1CC12CC3CC(CC(C3)C1)C2	-5.2
COc1cc(CO)cc(I)c1O[C@H]1C=C(C(=O)NCCO)C[C@@H](N(CCN2CCOCC2)C(=O)C2CCCO2)[C@@H]1O (stereo not given in full)	0.315
O=C1C2C=CC(C(O)C(c3ccccc3)c3ccccc3)N(Nc3ccccc3F)C2C(=O)N1c1ccccc1 (stereo not given)	0.355
COC(=O)C[C@H]1O[C@]2(C(=O)N(C)c3ccccc32)[C@@H](C)[C@@H]1[Si](C)(C)c1ccccc1	-1.05
CC(C)(C)OC(=O)CC[C@]1(C(=O)N2CCOCC2)COC(c2ccc(OCCCO)cc2)=N1	1.26
C=C(CC1([C@@H](NP(=O)(c2ccccc2)c2ccccc2)[C@H]2C[C@@H]2CCCC)CC1)c1cccc(OC)c1	-0.96
COc1ccc(C(=O)Nc2cccc(CN3C(=O)[C@]4(O[C@H](CC(=O)N(CCO)Cc5ccccc5)[C@@H]([Si](C)(C)c5ccc(OC)cc5)[C@@H]4C)c4ccccc43)c2)cc1	-0.801
CC[C@@H](O[Si](C#C[Si](C(C)C)(C(C)C)C(C)C)(C(C)C)C(C)C)c1cn([C@H](CO)Cc2ccccc2)nn1	0.928

Assay: MM1S cell viability effects, profiling panel, calcein-AM fluorescence, 48 h, basal (AID 1165);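 note: viability of MM1S multiple myeloma cells under basal unstimulated conditions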
Details: higher = more signal

SMILES	z-score
COc1cc(Cc2cc3c(c(-c4ccccc4)n2)[Si](C(C)C)(C(C)C)OC3)cc(OC)c1OC	-0.537
COCCOC(=O)N1C(=O)[C@@]2(c3cc(C#CCC(C(=O)OC)C(=O)OC)ccc31)[C@H](C(N)=O)[C@H]1C(=O)O[C@H](c3ccccc3)[C@H](c3ccccc3)N1[C@@H]2c1ccccc1OCCO	-2.97
C[C@@]1([C@@H](NS(=O)(=O)c2cccc3cccnc23)c2ccc(-c3ccccc3)cc2)C[C@H]1C1CCCCC1	-1.28
C=C(C(=O)CC[C@@H](OC(=O)c1ccccc1-c1ccccc1C(=O)O)c1ccc(CO)o1)C(C)C	-1.33
CCOC(=O)C1=CCC(c2cccn2C(=O)OC(C)(C)C)N(S(=O)(=O)c2ccc(C)cc2)C1 (stereo not given)	-3.2
O=C1N(Cc2ccccc2)c2ccccc2C[C@@]12N=C(c1ccc(OCCCO)cc1)O[C@H]2c1ccccc1	-3.33
Cc1ccc(S[C@]2(C(=O)NC3CC3)CC(=O)N(C3Cc4ccccc4C3)[C@@H]2c2ccc(CO)cc2I)cc1	-2.21
CCc1cccc(NC(=O)O[C@H]2[C@H](OC(=O)Nc3ccccc3-c3ccccc3)[C@H](OC(=O)Nc3ccccc3-c3ccccc3)[C@@H](OC)O[C@@H]2CO)c1	-1.62
CC(C)C[C@H]1NC(=O)CNC(=O)[C@@]23C(=O)N[C@@H](Cc4ccccc4)C2[C@H](C)[C@@]2(C)O[C@H]2C3/C=C/C/C=C\CNC1=O (stereo not given in full)	-0.101
C=C(/C=C\CNS(=O)(=O)c1ccc(C)cc1)[C@H](O)[C@H]1CCCN1S(=O)(=O)c1ccccc1[N+](=O)[O-]	-3.14
C[C@]1(C(=O)O)c2ccccc2C(=O)N(Cc2cc(C(F)(F)F)cc(C(F)(F)F)c2)[C@H]1c1ccc(CO)cc1	-0.103
COC(=O)C(CC#Cc1ccc2c(c1)[C@]1(C(=O)N2)[C@H](c2ccc(OCCO)cc2)N2[C@H](c3ccccc3)[C@H](c3ccccc3)OC(=O)[C@H]2[C@@H]1C(N)=O)C(=O)OC	-2.2
CN1C(=O)C2C=CC(C(O)c3ccc(I)cc3)N(N(c3ccccc3)c3ccccc3)C2C1=O (stereo not given)	-0.0182
COc1ccc([Si](C)(C)[C@@H]2[C@@H](CC(=O)N(CCO)Cc3ccccc3)O[C@]3(C(=O)N(Cc4cccc(I)c4)c4ccccc43)[C@H]2C)cc1	-2.55
COc1ccc([Si](C)(C)[C@H]2[C@H](CC(=O)N3CCC[C@H]3CO)O[C@@]3(C(=O)N(Cc4cccc(N5CCCCC5=O)c4)c4ccccc43)[C@@H]2C)cc1	-2.65
O=C1C2C=CC(C(O)C3CCCCC3)N(Nc3ccccc3F)C2C(=O)N1c1ccccc1 (stereo not given)	0.345
C=C(COC)/C(=C/C[C@@H](OC(C)=O)c1cccc(OCCO)c1)c1cnc2ccccc2c1	-0.588
COC(=O)C1=CC(c2ccc(CO)cc2)=CC(C2CC2)N(Cc2cc3c(cc2Br)OCO3)C=C1C(=O)OC (stereo not given)	-0.785

SMILES	z-score
O=C/C=C/c1ccc(-c2ccccc2)cc1	-3.23
COc1ccc(C(O)C2C=CC3C(=O)N(C)C(=O)C3N2Nc2ccccc2)cc1 (stereo not given)	0.291
COCCOC(=O)N1C(=O)[C@@]2(c3cc(C#CCNC(N)=O)ccc31)[C@H](c1ccccc1OCCO)N1[C@H](c3ccccc3)[C@H](c3ccccc3)OC(=O)[C@H]1[C@@H]2C(=O)N1CCCCCCC1	-1.22
CC1C2C(CCCO)=CC(C3C(=O)N(C(N)=O)C(=O)C23)N1Cc1cccc(OC(F)(F)F)c1 (stereo not given)	-0.486
CCCC=C(CCC)[C@@H](NC(=O)c1ccc(C(=O)OC)cc1)c1ccc(C(=O)OC)cc1	-1
COc1ccc(C#Cc2ccc3c(c2)[C@]2(C(=O)N3)[C@H](c3ccccc3OCCO)N3[C@H](c4ccccc4)[C@H](c4ccccc4)OC(=O)[C@H]3[C@@H]2C(=O)NC[C@H](O)c2ccccc2)cc1	-2.85
C=C(C(=O)CC[C@@H](OC(=O)c1ccccc1-c1ccccc1C(=O)O)c1cccc(OCCO)c1)C(C)C	-0.305
C[C@]1(C(=O)NC2CC2)c2ccccc2C(=O)N(Cc2cc(F)cc(C(F)(F)F)c2)[C@H]1c1ccc(CO)cc1	0.0749
C=C(COC)C(=O)CC[C@H](OC(C)=O)c1ccccc1OCCO	-3.39
CCOC(=O)C[C@H]1[C@H](OC(=O)Cc2ccc3c(c2)OCO3)[C@@H](NC(=O)CC(C)C)c2cc(OCCCO)ccc2N1C(=O)c1ccc2ccccc2n1	0.383
O=C1C[C@@](C(=O)NCC(F)(F)F)(c2ccc([N+](=O)[O-])cc2)[C@@H](c2ccc(CO)cc2I)N1CC12CC3CC(CC(C3)C1)C2	-3.84
COc1cc(CO)cc(I)c1O[C@H]1C=C(C(=O)NCCO)C[C@@H](N(CCN2CCOCC2)C(=O)C2CCCO2)[C@@H]1O (stereo not given in full)	0.605
O=C1C2C=CC(C(O)C(c3ccccc3)c3ccccc3)N(Nc3ccccc3F)C2C(=O)N1c1ccccc1 (stereo not given)	-1.33
COC(=O)C[C@H]1O[C@]2(C(=O)N(C)c3ccccc32)[C@@H](C)[C@@H]1[Si](C)(C)c1ccccc1	-0.344
CC(C)(C)OC(=O)CC[C@]1(C(=O)N2CCOCC2)COC(c2ccc(OCCCO)cc2)=N1	0.571
C=C(CC1([C@@H](NP(=O)(c2ccccc2)c2ccccc2)[C@H]2C[C@@H]2CCCC)CC1)c1cccc(OC)c1	-3.47
COc1ccc(C(=O)Nc2cccc(CN3C(=O)[C@]4(O[C@H](CC(=O)N(CCO)Cc5ccccc5)[C@@H]([Si](C)(C)c5ccc(OC)cc5)[C@@H]4C)c4ccccc43)c2)cc1	-0.829
CC[C@@H](O[Si](C#C[Si](C(C)C)(C(C)C)C(C)C)(C(C)C)C(C)C)c1cn([C@H](CO)Cc2ccccc2)nn1	0.297
